# Vaccinia Venus – vaccinia inhibition (Venus reporter). Vaccinia virus Venus reporter expression, fluorescence. Potency, µM (doses to about 36.5 µM), for inactives: at the top dose activity change, negative = inhibition, actives largely listed as inhibitors. 330,000 tested, 0.46% active; calls by dose curve; tested in A549 cells; further: nearly all actives have a fitted effect of over 30% in size
# MARV entry inh – Marburg virus entry inhibition. Marburg virus pseudotyped entry inhibition, cell reporter. Potency, µM (doses to about 37.8 µM), for inactives: top-dose activity change, negative = inhibition, actives largely listed as inhibitors. 300,000 tested, 1.8% active; calls by dose curve; tested in HEK293 cells
# HCV inhibitor – blocks hepatitis C virus. Potency, µM (doses to about 41.8 µM), for the others: at the highest dose activity change, negative = inhibition, most hits filed as inhibitors. 340,000 tested, 3.4% active. AID 651820. Huh7.5.1 HCVcc-Cre infection, luciferase reporter, 44 h; active means well fitted inhibition curve with a large enough effect; inconclusive means small, poorly fitted or top-dose-only effect, or another doubt; inactive means no such curve, though single readings can be large or run the other way
#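 1,000 cells/well; 4 h culture; + compound; + HCVcc-Cre (~0.5 moi); 44 h; luciferase substrate, RT 15 min; read 15 sec.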
# LASV entry inh – Lassa virus entry inhibition. Lassa virus pseudotype entry inhibition, cell reporter. Potency, µM (top dose mostly 37.9 µM), for the others: at the highest dose activity change, negative = inhibition, hits mostly inhibitors. 300,000 tested, 1.2% active. AID 540256; calls by dose curve; tested in HEK293 cells; further: nearly all actives have a fitted effect of over 50% in size
# FMDV antiviral – antivirals against foot and mouth disease virus | 410,000 tested, 1.2% active | AID 1159524 | Potency, µM (series often up to 57.9 µM), inactives show at the highest dose activity change, negative = inhibition, usual class: inhibitors | FMDV antiviral cell-based qHTS; calls by dose curve; tested in HEK293T cells; further: read-out not given here; nearly all actives have a fitted effect of over 45% in size
# VACV mCherry inh – inhibitors of vaccinia virus infection (mCherry reporter signal); 310,000 tested, 0.63% active; Potency, µM (doses to about 36.5 µM), for inactives: at the top dose activity change, negative = inhibition, most hits filed as inhibitors; AID 720579; Vaccinia virus mCherry reporter infection, fluorescence; calls by dose curve; tested in A549 cells; further: nearly all actives have a fitted effect of over 35% in size
# * hit, by the source's call; i = inactive; ? = inconclusive; . = not tested or not shown; ! = not confirmed by another sample; [ ] = another dose, or the depositor's remark. The list is not random: actives were taken first. Their share in the collection is about 5.3%. On the % scale 0 is the no-effect control and ±100 the full control effect; potency means the concentration at half of the fitted maximal effect.
SMILES,Vaccinia Venus,MARV entry inh,HCV inhibitor,LASV entry inh,FMDV antiviral,VACV mCherry inh
CCCCC#Cc1nc(NC)c2ncn([C@@H]3O[C@H](CO)[C@@H](O)[C@H]3O)c2n1,.,9%,.,?,.,.
CCOc1ccc(N(CC(=O)NC2CC3CCC2C3)S(=O)(=O)c2ccccc2)cc1 (centres undefined),-19%,?,-16%,10µM*,36%,-24%
C=CCNC(=S)N/N=C/c1cn(C)c2ccccc12,?,?,35µM*,15%,-3%,-25%
CCN(Cc1ccccc1)C(=O)C1CCN(Cc2ccc(SC)cc2)CC1,.,.,?,.,-15%,.
C(=N\Nc1nc(Nc2ccccc2)nc(N2CCOCC2)n1)/c1c[nH]c2ccccc12,.,0.073µM*,3.5µM*,?,3%,.
COc1ccc(OC)c(N2C(=O)/C(=C/c3ccco3)C(=O)NC2=S)c1,9%,10µM*,-26%,-8%,-28%,2%
O=C(C[n+]1cc(Br)cc(Br)c1)c1ccc(I)cc1,12%,.,.,.,.,-23%
CCCOc1ccc(C(=O)Nc2cccnc2)cc1,.,.,-12%,.,56%,.
CN1CCN(CC(=O)N2N=C(c3cccs3)CC2c2ccco2)CC1 (centres undefined),-3%,-2%,7%,?,-7%,i
COc1ccc(N(CC(=O)NCCSc2ccccn2)S(C)(=O)=O)cc1,.,9%,13%,-10%,-1%,.
N#CC1=C(N)N2C(=C(C#N)C1c1cccc(Br)c1)Nc1ccccc12 (centres undefined),-3%,0%[46.1 µM],?,?,7.9µM*,i
CCn1c(=O)c([N+](=O)[O-])c(N2CCN(Cc3ccc4c(c3)OCO4)CC2)c2ccccc21,?,?,11µM*,?,32µM*,-24%
CCc1ccc(Oc2nnnn2-c2ccc(C(N)=O)cc2)cc1,.,.,-1%,.,0%,.
COCC(=O)OC1CCn2c1nc1c2C(=O)C(C)=C(NC(C)=O)C1=O (centres undefined),?,?,14µM*,3.2µM*,10µM*,?
Cc1cc(C)c2c(CC(=O)Nc3ccc(S(=O)(=O)N4CCCCC4)cc3)coc2c1,-12%,?,.,?,-30%,-14%
O=C1ON=C(c2ccc(Cl)cc2)/C1=C/c1ccc(O)cc1,8%,?,?,-23%,13µM*,7%
CC(=O)NC1=C(Nc2ccc(N(C)C)cc2)C(=O)c2ccccc2C1=O,-8%,?,?,1.6µM*,-12%,?
Oc1c(N=Nc2ccc(F)cc2)ccc2ccccc12,8%,?,0%,?,14µM*,?
COc1cccc(/C=C/C(=O)c2ccc3c(c2)OCO3)c1OC,?,-18%,-7%,14%,26%,13µM*
CN(C)c1cccc(/C=C(\C#N)c2ccccc2)c1,?,.,11µM*,.,-2%,-25%
CCN(CCCNC(=O)c1cc2c(-c3cccc(OC)c3)nn(C)c2s1)Cc1ccccc1,?,?,11µM*,?,-7%,-1%
COc1ccc2c(c1)C(C)=CC(C)(C)N2S(=O)(=O)c1ccc(NC(C)=O)cc1,?,1.1µM*,6%,?,-27%,-15%
COc1ccc(NC(=O)CC2C(=O)N(Cc3ccccc3)C(=S)N2CCN2CCOCC2)cc1 (centres undefined),-20%,-28%,13%,-6%,9%,-7%
CC(C)(C)c1ccc(/C=C/C(=O)Nc2cccnc2)cc1,-20%,?,-29%,?,-26%,-20%
CCOC(=O)/C(=C/C=C1\Sc2cc(C)c(C)cc2N1CC)C(C)=O,18%,?,11µM*,?,?,i
SMILES,Vaccinia Venus,MARV entry inh,HCV inhibitor,LASV entry inh,FMDV antiviral,VACV mCherry inh
Nc1ccc2c(c1)C=C/C2=C\c1ccccc1,-26%,.,.,.,.,-28%
S=C(NCc1ccco1)N/N=C/c1ccc(Cl)cc1,-19%,-10%,-6%,4.6µM*,4%,?
Cc1ccc(NC(=O)c2nc[nH]c2C(=O)NCCCCCNC(=O)OC(C)(C)C)cc1,?,.,?,.,?,-12%
Cc1ccc2nc(-c3ccc4c(c3)NC(=O)CO4)cn2c1,-8%,?,4%,?,0%,i
O=C(COC(=O)c1ccc(F)c([N+](=O)[O-])c1)NC(=O)NCc1ccccc1,-18%,?,?,?,32µM*,-2%
CCOc1ccc2nc(NC(=O)Nc3ccccc3)sc2c1,-12%,?,?,?,1%,-11%
Cc1c(C(=O)NCc2ccc(Cl)c(Cl)c2)sc(=O)n1Cc1ccc(C(=O)N(C)C)cc1,-13%,.,.,.,?,12%
CNc1nc(NCc2ccco2)c2ccccc2n1,?,.,.,.,.,-17%
CCNc1ncc2nc(C)c(=O)n(C[C@H]3CCCO3)c2n1,.,.,.,.,-19%,.
O=C(c1cc(-n2cnnc2)ccc1Cl)N1CCN(c2nc(-c3ccccc3)cs2)CC1,?,?,10µM*,?,?,.
O=C(Nc1cccc(S(=O)(=O)N2CCOCC2)c1)C1COc2ccccc2O1 (centres undefined),-7%,?,?,12%,7%,-13%
CC(=O)c1ccc(OC(C)C)c(CSC(=N)N)c1,.,.,?,.,0%,.
Cc1ccc(CN2C3=NCCN3c3ccccc32)cc1,-11%,?,-23%,-1%,-16%,-15%
Nc1c(Cl)ncnc1NCCc1ccc(O)cc1,-15%,.,6.3µM*,.,-25%,?
Cc1ccc(C)c2[nH]c(=O)c(CN(CC3CCCO3)C(=S)NCc3ccco3)cc12 (centres undefined),-21%,?,?,-24%[46.1 µM],7%,-4%
COc1ccc(NC(=S)N(CCCN2CCOCC2)Cc2cn(C)c3ccccc23)cc1,-1%,?,?,?,5%,i
CCCCCN=C(N)N/N=C/c1c[nH]c2ccc(OC)cc12,11µM*!,.,?,.,?,?
CCOc1ccc2nc(NC(=O)C(NS(=O)(=O)c3cccc4nsnc34)C(C)C)sc2c1 (centres undefined),?,-6%,?,.,-25%,7.9µM*
CC1CCC(NC(=O)c2ccc3c(c2)N(Cc2ccccc2)C(=O)c2ccccc2S3(=O)=O)CC1 (centres undefined),-14%,?,.,-26%[46.1 µM],29%,-13%
CC(=O)c1ccc2c(c1)N(CCCN1CCC(CCO)CC1)c1ccccc1S2,-13%,.,3.2µM*,.,-15%,-24%
